Bioassay records: PubChem, several laboratories
Mtb betalactam – beta-lactam sensitization of Mtb H37Rv; actives 0.27% (n = 330,000); M. tuberculosis H37Rv growth with meropenem, percent inhibition; inhibition, % at 25 µM; AID 434955;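 note: growth measured after seven days incubation then overnight dye step; 0% = bacteria only wells and 100% = bacteria with antibiotic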
Rv3671c protease – inhibitors of M. tuberculosis serine protease Rv3671c | AID 2606 | actives 0.048% (n = 320,000) | inhibition, % at 5.96 µM | P9WHR9; in the data active = inhibition above about 38%;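 note: extracellular domain of Rv3671c used as enzyme; 0% = enzyme with DMSO and 100% = no enzyme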
RecA splice inh – inhibitors of M. tuberculosis RecA intein splicing; AID 2221; inhibition, % (test concentration not listed); P9WHJ3; cell-free RecA intein splicing, fluorescence; actives 0.75% (n = 290,000); in the data active = inhibition above about 30%;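 note: 0% = vehicle wells and 100% = reference inhibitor control wells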
Mtb FBA inh – inhibits M. tuberculosis FBA enzyme; P9WQA3; AID 588726; actives 2.3% (n = 360,000); purified M. tuberculosis FBA, fluorescence read-out; inhibition, % at 1 µM; in the data active = inhibition above about 27%;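 note: 0% = vehicle and 100% = reference inhibitor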
UGM FP inh – inhibitors of M. tuberculosis UDP-galactopyranose mutase; inhibition, % at 10 µM; purified UGM, fluorescence polarization probe displacement; actives 0.06% (n = 320,000); P9WIQ1; in the data active = inhibition above about 10%, passing the limit was not always enough
Target sequence (P9WIQ1 whole entry, looked up): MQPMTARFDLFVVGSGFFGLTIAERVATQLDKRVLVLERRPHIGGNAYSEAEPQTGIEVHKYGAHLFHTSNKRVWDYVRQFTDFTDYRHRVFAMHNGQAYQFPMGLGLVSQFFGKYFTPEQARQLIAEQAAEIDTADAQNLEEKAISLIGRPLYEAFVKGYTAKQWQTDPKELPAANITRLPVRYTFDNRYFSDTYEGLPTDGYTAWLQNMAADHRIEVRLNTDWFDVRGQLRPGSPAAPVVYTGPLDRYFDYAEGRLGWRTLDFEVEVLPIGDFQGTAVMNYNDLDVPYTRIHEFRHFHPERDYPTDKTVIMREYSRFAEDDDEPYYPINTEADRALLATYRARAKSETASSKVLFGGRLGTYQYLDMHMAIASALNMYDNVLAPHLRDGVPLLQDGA
GDH-TPI counter-1 – counter-screen for M. tuberculosis FBA inhibitors: GDH-TPI coupled enzymes; GDH-TPI coupled enzyme counterscreen, NADH absorbance; inhibition, % at 4.8 µM; actives 1.2% (n = 360,000); in the data active = inhibition above about 30%;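 note: 0% = DMSO wells and 100% = wells lacking the enzyme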
Mtb FBA inh conf – confirmation of M. tuberculosis fructose-bisphosphate aldolase inhibitors; actives 78% (n = 5,600); shares compounds with Mtb FBA inh; inhibition, % at 1 µM; AID 651616; purified M. tuberculosis FBA, fluorescence read-out; in the data active = inhibition above about 27%;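 note: 0% = vehicle wells and 100% = reference inhibitor wells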
GDH-TPI counter-2 – GDH-TPI inhibition counter-screen for FBA inhibitors; actives 81% (n = 5,600); GDH-TPI coupled enzyme counterscreen, fluorescence; shares compounds with Mtb FBA inh; AID 652141; inhibition, % at 1 µM; in the data active = inhibition above about 10%
GDH-TPI DR – GDH-TPI dose response counter-screen for Mtb FBA. IC50, µM. actives 79% (n = 170). AID 652145. GDH-TPI coupled enzyme assay, fluorescence, artifact counterscreen. shares compounds with Mtb FBA inh
* marks the source's active call; other numbers are inactive results; i = inactive; ? = inconclusive; nt = no result shown; + = active, no number. Most compounds without a hit are left out; they make up all but 4% or so of the library. Unless noted, the rule behind the calls is not given here.

SMILES	Mtb betalactam	Rv3671c protease	RecA splice inh	Mtb FBA inh	UGM FP inh	GDH-TPI counter-1	Mtb FBA inh conf	GDH-TPI counter-2	others
CC(Oc1ccc2c3c(c(=O)oc2c1)CCCC3)C(=O)NCc1ccccn1 (stereo not given)	44.1	-3.1	-1.4	79.5*	0.7	12.0	31.4*	16.1*
S=c1nc(Cc2ccccc2)[nH]c2ccccc12	-1.1	-9.7	-1.0	5.2	1.6	7.8	nt	nt
Cc1cccc(-c2nnc(SCC(=O)N3CCOCC3)o2)c1	-2.5	6.2	0.9	0.6	0.9	2.2	nt	nt
Cc1cccc(NC(=O)CNC(=O)CN2CCN(C)CC2)c1C	-1.0	3.0	nt	1.1	2.0	5.4	nt	nt
FC(F)(F)c1nc2nc(Cl)c(Cl)nc2n1CCCN1CCOCC1	nt	nt	nt	47.6*	nt	20.4	+	+
Nc1ncc2c(n1)-c1ccoc1CC2	3.3	-1.8	-3.6	36.4*	1.9	18.9	124.8*	103.4*
CN(C)CCCNc1nc(-c2ccccc2)c2c(c1C#N)CC(C)(C)OC2	-5.2	3.8	-3.5	44.9*	1.7	8.6	107.4*	84.5*
CC(NCc1cc(Br)ccc1OCC(N)=O)C12CC3CC(CC(C3)C1)C2 (stereo not given)	2.3	3.8	-0.3	1.8	1.4	1.5	nt	nt
N=c1c(S(=O)(=O)c2ccc(Cl)cc2)cc2c(=O)n3ccccc3nc2n1Cc1ccco1	-3.2	-4.3	-235.1	56.2*	0.9	14.6	141.8*	106.9*
Cn1c(C=O)c(-c2ccc3cc[nH]c3c2)c2ccccc21	?	-5.6	nt	4.6	0.9	-3.6	nt	nt
Cc1cccn2c(=O)c3cc(C(=O)NCCN4CCOCC4)c(=N)n(CCc4ccccc4)c3nc12	61.7	1.6	i	102.1*	3.4	13.2	58.0*	55.5*
COc1ccc(/C=C2\CCOC2=O)cc1	2.0	-3.8	-4.3	2.3	0.7	16.4	nt	nt
COc1ccc2cc(C(=O)NCc3ccccc3CN3CCCC3)ccc2c1	0.6	-20.9	nt	33.5*	3.0	8.6	114.7*	104.2*
CC(C)CN(C(=O)COC(=O)CCN1C(=O)c2ccccc2C1=O)C1CCS(=O)(=O)C1 (stereo not given)	-7.2	9.3	1.2	-10.6	0.6	-5.2	nt	nt
c1ccn2cc(-c3ccc4c(c3)OCCO4)nc2c1	-3.1	-7.2	-0.6	79.7*	0.6	7.3	90.6*	89.8*
O=C(Nc1nnc([C@@H]2C[C@H](O)[C@@H](CO)O2)s1)Nc1ccccc1C(F)(F)F	nt	nt	nt	2.8	nt	17.7	nt	nt
O=C(CN1CCN(Cc2ccccc2)CC1)NCCNc1ccc([N+](=O)[O-])cn1	3.3	-6.4	0.0	-0.1	0.0	23.2	nt	nt
S=C(NCC1CCCO1)c1ccc(Br)cc1 (stereo not given)	0.3	7.5	-0.7	0.9	-0.7	-4.3	nt	nt
CCOc1ccc(-c2nnc(-c3ccccc3)o2)cc1	98.9	-10.0	-3.8	90.9*	1.5	3.8	88.4*	73.5*
Cc1ccc(S(=O)(=O)Nc2nc3ccccc3nc2NCC2CCCO2)c(C)c1 (stereo not given)	-5.9	-1.0	-1.4	29.5*	3.3	15.5	108.1*	91.7*
CO[C@@]12[C@@H]3N[C@@H]3CN1C1=C(C(=O)C(N)=C(C)C1=O)[C@@H]2COC(N)=O	nt	nt	nt	-1.1	nt	21.6	nt	nt
COc1cc2ccccc2cc1C(=O)OCC(=O)c1c(N)n(C)c(=O)n(C)c1=O	-4.1	-9.0	nt	28.2*	-1.5	6.2	177.7*	142.0*
COc1ccc(CCN(C)C(=O)Cn2c(=O)oc3ccccc32)cc1OC	-0.1	2.1	3.6	0.2	3.6	6.5	nt	nt
Cn1c(-c2ccccc2)cc(=O)n1-c1ccccc1	nt	nt	nt	-2.2	nt	-7.0	nt	nt
O=c1[nH]c(/C=C\c2ccccc2F)nc(O)c1[N+](=O)[O-]	1.0	2.2	-3.0	-1.9	1.0	29.9	nt	nt
